The values that follow come from PubChem BioAssay (NCATS).

Molecules are shown by their SMILES. Activity calls are given as the source filed them. Calls come from the whole dose curve; as a rule, active = well fitted curve in the direction sought with a large enough effect; inconclusive = small, poorly fitted or top-dose-only effect, or another doubt; inactive = no such curve, though single readings can be large or run the other way.

The nature of the experiment: Validation qHTS assay for inhibitors of Activation Induced Cytidine Deaminase (AID): UDG Counterscreen signal (AID 1347427). Note: 0% is about no effect. To be noted: biochemical UDG counterscreen, fluorescence signal; series mostly up to 115 µM; activity, negative = inhibition: at the top concentration. From the text: Assay Provider (PI) Patricia Gearhart Ph.D.
National Institute on Aging
National Institute of Health (NIH), Bethesda, MD
Assay Provider (PI) Rahul Kohli Ph.D.
Perelman School of Medicine
University of Pennsylvania, Philadelphia, PA
Activation-Induced Deaminase (AID) is a cytosine deaminase which converts cytosine into uracil within stretches of ssDNA. The presence of uracil in DNA initiates a cascade of mutagenic DNA repair to introduce point mutations and DNA double strand breaks. Specific targeting of AID to the immunoglobulin heavy chain loci (Igh) promotes mutagenesis in the antibody variable region for somatic hypermutation (SHM) or switch regions leading to class switch recombination (CSR). However, AID also plays a role in accumulating unnecessary mutations across the genome. Mis-targeting of AID results in the initiation of tumor development and leads to greater drug resistance among cancer cells when continually expressed. To identify an AID inhibitor, a small molecule library will be screened in collaboration with NCATS core facility at NIH. To confirm biological function, inhibitors will be examined in an in vitro murine B-cell activation assay and subsequent secondary validation screens. Top molecules will be further screened to identify inhibitory efficacy against a wild type primary splenocytes assay. Using these approaches, we hope to identify a small molecule with great efficacy and low toxicity for use as a molecular probe to further characterize AID's intricacies, or even as a therapeutic.
A FRET based analysis of cytosine deamination, was developed to identify potential inhibitors of AID catalytic activity. This screen has two signal output, Read 1 evaluates the AID inhibition response. The second readout (Read 2) evaluates UDG response and is uses as a counterscreen to exclude false positive inhibitors. Inhibition in AID and inactivity in the UDG signal is the desired outcome for this assay.
SEQUENCE No. (e.g., 1, 2, 3, etc.); […] (e.g., Cells, Incubation, Reagent, etc.); VALUE; DESCRIPTION
1a; Reagent; 3 uL; [4/3x] 1 uM AID/2.67 U/mL UDG
1b; Reagent; 3 uL; 2 U/mL UDG
1c; Reagent; 3 uL; 1 uM AID
2a; Compound; 46 nL; Follow-up plates (0.64 uM - 10 mM)
2b; Control; 46 nL; ATA ([…] - 10 mM)
3; Time; 10 min; incubation at room temperature
5; Time; 4 hr; incubation at room temperature
6; Reagent; 4 uL; [2x] 250 mM NaOH
7; Time; 15 sec; centrifuge at 1000 rpm
8; Time; 30 min; incubation at room temperature
9a; Detection; fluorescence (Read 1: AID); EnVision (PerkinElmer) plate reader, 540 excitation and 590 emission filters
9b; Detection; fluorescence (Read 2: UDG); EnVision (PerkinElmer) plate reader, 560 excitation and 665 emission filters
NOTES (numbers refer to sequence above)
1a; Reagents were dispensed in a medium-binding black solid-bottom Greiner plates (789176F) using a BioRptr liquid dispenser. Dispense 3 uL of [4/3x] 1 uM AID (provided by Kohli lab) and [4/3x] 2 U/mL UDG (NEB M0280L) into columns 1, 2, 5 to 48.
1b; Dispense 3 uL of [4/3x] 2 U/mL UDG into column 3.
1c; Dispense 3 uL of [4/3x] 1 uM AID into column 4.
2b; 10 mM Aurintricarboxylic Acid (Sigma A1895) (ATA, 8-point, n = 2, 1:2.5 dilution in column 2) double pin-transferred (Dip Factor = 2) using the Kalypsys (Wako USA) pintool equipped with a 1536 pinhead for a [final] range of 186 nM - 114 uM.
3; Room temperature incubation.
4; Dispense 1 uL of substrate mixture from the Kohli lab [4x] […] DJC20 and [4x] 250 nM DJC23 into columns 1 to 48 .
5; Room temperature incubation.
6; Dispense 4 uL of substrate mixture [2x] 250 mM NaOH into columns 1 to 48.
7; Centrifugation step to remove bubbles.
8; Room temperature incubation
9a; Fluorescence signal (column label AID) was read using the EnVision plate reader. Excitation filter = 540(8) nm, barcode = 311; Emission filter = 590(20) nm, barcode = 217; Mirror = D555, barcode = 405.
9b; Fluorescence signal (column label UDG) was read using the EnVision plate reader. […]
Background: In qHTS, concentration-response curves come from the screen itself.
Consider `O=S1(=O)N(CCN2CC=C(c3c[nH]c4cc(F)ccc34)CC2)c2cccc3c2N1CCC3`, for which the “activity, negative = inhibition” value was -6.89% (inactive). Next, `N[C@@H](Cn1oc(=O)[nH]c1=O)C(=O)O`: -0.27% (inactive); `O=[N+]([O-])/C=C/c1ccc2c(c1)OCO2`: 11.4% (inactive); `NC(C(=O)O)c1cc(=O)[nH]o1` (stereo not given): 4.83% (inactive).

With `COc1ccc2c(c1)/C(=C/c1cnc[nH]1)C(=O)N2`, the “activity, negative = inhibition” value is 2.66% (inactive).

As for `CC(C)[C@@]1(NC(=O)[C@@H]2C[C@@H]3c4cccc5[nH]cc(c45)C[C@H]3N(C)C2)O[C@@]2(O)[C@@H]3CCCN3C(=O)[C@H](Cc3ccccc3)N2C1=O`, the “activity, negative = inhibition” value is 12% (inactive). Take `NCCCP(=O)(O)O`: the “activity, negative = inhibition” value was 0.0933% (inactive). In the case of `CCOC(=O)c1ncn2c1[C@@H]1CCCN1C(=O)c1cc(OC)ccc1-2`, the “activity, negative = inhibition” value is 4.87% (inactive). Take `NCC(O)c1cc(O)c(O)cc1F` (stereo not given): the “activity, negative = inhibition” value was -4.29% (inactive). As to `CCCN(CCC)[C@H]1CCc2c(F)ccc(O)c2C1`, the “activity, negative = inhibition” value was 9.99% (inactive). Next, `Ic1ccccc1CNC1C2CCN(CC2)C1C(c1ccccc1)c1ccccc1` (stereo not given): 0.746% (inactive).

Consider `CN(C(=O)Cc1ccc(Cl)c(Cl)c1)C(CN1CCCC1)c1cccc(OCC(=O)O)c1` (stereo not given), for which the “activity, negative = inhibition” value was 3.36% (inactive). Regarding `COC(=O)N1CCN(C(=O)Cc2ccc(Cl)c(Cl)c2)C(CN2CCCC2)C1` (stereo not given), the “activity, negative = inhibition” value is 11.7% (inactive). As for `O=[N+]([O-])c1cc(O)c(O)c([N+](=O)[O-])c1`, the “activity, negative = inhibition” value was -0.102% (inactive).

For `CCCC[N+]1(C)C2CC(OC(=O)[C@H](CO)c3ccccc3)CC1C1OC12` (stereo not given in full), the “activity, negative = inhibition” value was 3.53% (inactive). Turning to `C[Se]C[C@H](N)C(=O)O`, the “activity, negative = inhibition” value is -7.32% (inactive). For `CCCN1CCC[C@@H](c2cccc(O)c2)C1`, the “activity, negative = inhibition” value is 12.5% (inactive).

`Cc1sc2ccccc2c1CC1=NCCN1`: the “activity, negative = inhibition” value was 8.98% (inactive). As for `O=c1c2ccccc2[se]n1-c1ccccc1`, the “activity, negative = inhibition” value was 4.37% (inactive).

For `CC(C)(O)[C@@H]1C2OC(=O)[C@@H]1[C@]1(O)C[C@H]3O[C@]34C(=O)O[C@H]2[C@]14C` (tested in a mixture with another compound), the “activity, negative = inhibition” value is 16.5% (inactive). Take `COc1ccc2[nH]c3c(c2c1)CCNC3`: the “activity, negative = inhibition” value is 10.8% (inactive). For the compound `CP(=O)(O)C1=CCNCC1`, the “activity, negative = inhibition” value is 4.28% (inactive). With `CN1CCC(c2c[nH]c3ccc(O)cc23)CC1`, the “activity, negative = inhibition” value is 16.6% (inactive). With `N[C@@H](Cn1ccc(=O)[nH]c1=O)C(=O)O`, the “activity, negative = inhibition” value was 9.85% (inactive).

Consider `CCCN1CCc2cc(O)cc3c2[C@H]1Cc1ccc(O)c(O)c1-3`, for which the “activity, negative = inhibition” value was 10.1% (inactive). Consider `COc1cc(CC(C)N)c(OC)cc1I` (stereo not given), for which the “activity, negative = inhibition” value was 6.21% (inactive).

In the case of `CC(=O)NBr`, the “activity, negative = inhibition” value is 3.74% (inactive). `C[N+]1(C)CCOC(O)(c2ccc(-c3ccc(C4(O)C[N+](C)(C)CCO4)cc3)cc2)C1` (stereo not given): the “activity, negative = inhibition” value is 8% (inactive).

Consider `CCCN(CCC)CCc1c[nH]c2ccc(C(N)=O)cc12`, for which the “activity, negative = inhibition” value was 12.7% (inactive). The value for `Clc1ccc(N2CC3CCC(C2)N3)nn1` was 8.49% (inactive); that for `NNC(=O)c1ccc(O)cc1` was 15.3% (inactive).

Regarding `CN1CCc2cccc(Cl)c2CC1`, the “activity, negative = inhibition” value is 7.39% (inactive). `CCN(CCCl)Cc1ccccc1Br`: the “activity, negative = inhibition” value was 2.31% (inactive). The value for `Cc1cc([C@@H]2CCCN2C)on1` was 3.45% (inactive); that for `CCCn1c(C)c(C(=O)c2ccc3ccccc3c2)c2ccccc21` was -8.62% (inactive); that for `C=CCN1CCc2cccc3c2[C@H]1Cc1ccc(O)c(O)c1-3` was -2.41% (inactive). For `NC(CCCCCP(=O)(O)O)C(=O)O` (stereo not given), the “activity, negative = inhibition” value is 14.5% (inactive). Next, `CCCN1CCc2cccc3c2[C@H]1Cc1ccc(O)c(O)c1-3`: 8.86% (inactive); `NC(N)=NOCC[C@H](N)C(=O)O`: -5.54% (inactive); `C[C@]12Cc3cn4c(nc3C=C1CCC1C2CC[C@@]2(C)[C@H]1CC[C@@]2(O)C#N)nc1ccccc14` (stereo not given in full): 4.18% (inactive).
